Results taken from PubChem BioAssay (Tox21).
Values joined by “and” are separate entries in the source; they are usually repeats but may differ in a detail not shown here. Equal values may be shown once. Records with an inconclusive call do not appear. Where a call stands in place of a potency, no number is given. Active and inactive are the calls of the source. Unless noted, calls come from the whole dose curve; as a rule, active = well fitted curve in the direction sought with a large enough effect in the repeat runs; inconclusive = weak or mixed curves; inactive = flat fitted curve, though single readings scatter.

Columns and labels:
[1] = qHTS assay to test for compound auto fluorescence at 535 nm (green) in HEK293 cells (AID 720680)
[2] = qHTS assay to test for compound auto fluorescence at 535 nm (green) in HEK293 cell free culture (AID 720682)
In short: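 Green-label autofluorescence (485 nm excitation, 535 nm emission) measured on compound added to cell-free culture medium (DMEM, 10% FBS). Output is expressed relative to fluorescein.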

[3] = qHTS assay to test for compound auto fluorescence at 590 nm (red) in HEK293 cell free culture (AID 720683)
In short: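 Tox21 10K library compounds were pinned into cell-free DMEM with 10% FBS and fluorescence was read at excitation 540 nm. Activity is expressed as Rose Bengal sodium equivalency.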

[4] = qHTS assay to test for compound auto fluorescence at 590 nm (red) in HepG2 cell free culture (AID 720684)
In short: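 Readout: intrinsic compound fluorescence at 590 nm emission after 540 nm excitation, scaled to Rose Bengal sodium. Matrix was cell-free MEM with 10% FBS; DMSO vehicle wells served as control.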

[5] = qHTS assay to test for compound auto fluorescence at 460 nm (blue) in HepG2 cell free culture (AID 720685)
In short: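 Cell-free plates of MEM plus 10% FBS received 23 nL compound or DMSO vehicle; blue-channel (405/460 nm) intensity scored against triamterene as reference fluorophore.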

[6] = qHTS assay to test for compound auto fluorescence at 535 nm (green) in HepG2 cell free culture (AID 720686)
[7] = qHTS assay to test for compound auto fluorescence at 460 nm (blue) in HepG2 cells (AID 720687)
In short: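 Cells (2,000/well in MEM with 10% FBS) attached overnight at 37 C, then were exposed to compound or DMSO for 1 hr at 37 C, 5% CO2. Fluorescence read at Ex/Em 405/460 nm, expressed as triamterene-equivalent signal.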

[8] = qHTS assay to test for compound auto fluorescence at 460 nm (blue) in HEK293 cell free culture (AID 720681)
In short: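 Test compounds were pinned into cell-free culture medium (DMEM with 10% FBS) and fluorescence was read directly at Ex/Em 405/460 nm. Signals were expressed as fluorescence equivalents of triamterene, with DMSO vehicle as control.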

[9] = biological target: Glucocorticoid receptor (Homo sapiens) (UniProt P04150); experiment: qHTS assay to identify small molecule agonists of the glucocorticoid receptor (GR) signaling pathway (AID 720691; active = well fitted activation curve with a large enough effect in the signal ratio in the repeat runs, not every such curve was filed as active; the % refers to the signal ratio)
Glucocorticoid receptor (Homo sapiens), sequence (P04150 whole entry, looked up): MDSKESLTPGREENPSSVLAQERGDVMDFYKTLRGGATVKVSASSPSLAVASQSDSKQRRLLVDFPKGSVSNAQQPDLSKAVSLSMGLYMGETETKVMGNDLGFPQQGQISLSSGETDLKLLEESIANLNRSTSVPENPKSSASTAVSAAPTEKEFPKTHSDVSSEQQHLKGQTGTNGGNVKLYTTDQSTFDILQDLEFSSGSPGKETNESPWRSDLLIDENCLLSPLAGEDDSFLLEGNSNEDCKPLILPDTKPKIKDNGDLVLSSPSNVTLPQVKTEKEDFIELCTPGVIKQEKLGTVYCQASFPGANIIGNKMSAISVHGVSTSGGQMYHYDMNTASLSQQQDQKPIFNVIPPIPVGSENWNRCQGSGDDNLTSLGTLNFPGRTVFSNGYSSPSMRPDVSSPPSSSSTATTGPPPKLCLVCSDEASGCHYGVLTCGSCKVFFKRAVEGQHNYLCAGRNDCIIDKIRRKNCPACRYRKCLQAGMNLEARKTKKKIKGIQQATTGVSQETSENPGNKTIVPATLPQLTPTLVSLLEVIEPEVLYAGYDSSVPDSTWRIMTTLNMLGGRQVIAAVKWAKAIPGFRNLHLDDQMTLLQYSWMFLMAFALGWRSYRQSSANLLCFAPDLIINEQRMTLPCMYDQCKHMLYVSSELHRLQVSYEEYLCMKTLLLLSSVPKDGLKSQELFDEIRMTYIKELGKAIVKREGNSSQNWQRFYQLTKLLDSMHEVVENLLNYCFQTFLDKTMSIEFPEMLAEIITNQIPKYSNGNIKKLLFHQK
In short: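 HeLa GR-bla reporter line; cells pre-incubated 4 h, compound in DMSO 18 h at 37 C; LiveBLAzer B/G FRET substrate 2 h RT; fluorescence intensity read-out.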

[10] = biological target: Glucocorticoid receptor (Homo sapiens) (UniProt P04150); experiment: qHTS assay to identify small molecule antagonists of the glucocorticoid receptor (GR) signaling pathway (AID 720692; active = well fitted inhibition curve with a large enough effect in the signal ratio in the repeat runs, not every such curve was filed as active; the % refers to the signal ratio; note: potency is the fitted concentration of half-maximal effect)
In short: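 Read-out: beta-lactamase FRET substrate fluorescence, 2 h at room temperature, in HeLa cells stably carrying a GRE-driven bla reporter. Compounds were co-incubated with 5 nM dexamethasone agonist (final) for 18 h at 37 C.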

SMILES | outcome [1] | outcome [2] | outcome [3] | outcome [4] | outcome [5] | outcome [6] | outcome [7] | outcome [8] | outcome [9] | Potency [10]
ClCCBr | inactive | inactive | inactive | inactive | inactive | inactive | inactive | – | – | –
CC(C)OC(=O)Nc1cccc(Cl)c1 | inactive | inactive | inactive | inactive | inactive | inactive | inactive | – | – | –
O=NN1CCCCCCC1 | inactive | inactive | inactive | inactive | inactive | inactive | inactive | inactive | inactive | inactive
c1ccc(-c2ccccc2)cc1 | inactive | inactive | inactive | inactive | inactive | inactive | inactive | inactive | inactive | inactive
CC(=O)C=C(C)C | inactive | inactive | inactive | inactive | inactive | inactive | inactive | inactive | inactive | inactive
C=CC(N)=O | inactive | inactive | inactive | inactive | inactive | inactive | inactive | inactive | inactive | inactive
CC(C)=C[C@@H]1[C@@H](C(=O)OCc2coc(Cc3ccccc3)c2)C1(C)C | inactive | inactive | inactive | inactive | inactive | inactive | inactive | inactive | inactive | inactive
Cn1cc(-c2ccccc2)c(=O)c(-c2cccc(C(F)(F)F)c2)c1 | inactive | inactive | inactive | inactive | inactive | inactive | inactive | inactive | inactive | inactive
O=Cc1cccc(Oc2ccccc2)c1 | inactive | inactive | inactive | inactive | inactive | inactive | inactive | inactive | inactive | inactive
O=c1n(Cl)c(=O)n(Cl)c(=O)n1Cl | inactive | inactive | inactive | inactive | inactive | inactive | inactive | inactive | inactive | inactive
CC(C#N)CCC#N (configuration not stated) | inactive | inactive | inactive | inactive | inactive | inactive | inactive | inactive | inactive | inactive
Cc1cc(Cl)ccc1O | inactive | inactive | inactive | inactive | inactive | inactive | inactive | inactive | inactive | inactive
C=C(C)CCl | inactive | inactive | inactive | inactive | inactive | inactive | inactive | inactive | inactive | inactive
Oc1ccccc1Cl | inactive | inactive | inactive | inactive | inactive | inactive | inactive | inactive | inactive | inactive
CC(NC(C)(C)C)C(=O)c1cccc(Cl)c1 (configuration not stated) | inactive | inactive | inactive | inactive | inactive | inactive | inactive | inactive | inactive | inactive
CCCCCOC(=O)c1ccccc1C(=O)OCCCCC | inactive | inactive | inactive | inactive | inactive | inactive | inactive | inactive | inactive | inactive
CCCCN(CC)C(=O)SCCC | inactive | inactive | inactive | inactive | inactive | inactive | inactive | inactive | inactive | inactive
COc1ccc2c3c1O[C@H]1[C@@H](O)C=C[C@H]4[C@@H](C2)N(C)CC[C@@]341 | inactive | inactive | inactive | inactive | inactive | inactive | inactive | – | – | –
Clc1cccc(Cl)c1Cl | inactive | inactive | inactive | inactive | inactive | inactive | inactive | inactive | inactive | inactive

SMILES | outcome [1] | outcome [2] | outcome [3] | outcome [4] | outcome [5] | outcome [6] | outcome [7] | outcome [8] | outcome [9] | Potency [10]
CCCN(CCC)c1c([N+](=O)[O-])cc(C(F)(F)F)cc1[N+](=O)[O-] | inactive | inactive | inactive | inactive | inactive | inactive | inactive | – | – | –
C#CCN(C)[C@H](C)Cc1ccccc1 | inactive | inactive | inactive | inactive | inactive | inactive | inactive | – | inactive | inactive
Cc1ccc(N)cc1N | inactive | inactive | inactive | inactive | inactive | inactive | – | – | inactive | inactive
BrCCBr | inactive | inactive | inactive | inactive | inactive | inactive | inactive | – | inactive | inactive
CCCCN(CCCC)SN(C)C(=O)Oc1cccc2c1OC(C)(C)C2 | inactive | inactive | inactive | inactive | inactive | inactive | inactive | – | inactive | inactive
Cc1[nH]c(=O)n(C(C)(C)C)c(=O)c1Cl | inactive | inactive | inactive | inactive | inactive | inactive | inactive | – | – | –
CC(C)(C)OOC(=O)c1ccccc1 | inactive | inactive | inactive | inactive | inactive | inactive | inactive | – | inactive | inactive
c1ccc2c(c1)oc1ccccc12 | inactive | inactive | inactive | inactive | inactive | inactive | inactive | – | inactive | inactive
Nc1ccc(Cc2ccc(N)cc2)cc1 | inactive | inactive | inactive | inactive | inactive | inactive | inactive | – | inactive | inactive
c1cc2c3c(cccc3c1)CC2 | inactive | inactive | inactive | inactive | inactive | inactive | inactive | – | inactive | inactive
O=S(=O)(c1ccc(O)cc1)c1ccc(O)cc1 | inactive | inactive | inactive | inactive | inactive | inactive | inactive | – | inactive | inactive
CC(Br)C(=O)O (configuration not stated) | inactive | inactive | inactive | inactive | inactive | inactive | inactive | – | inactive | inactive
O=[N+]([O-])c1ccc(Oc2ccc(Cl)cc2Cl)cc1 | inactive | inactive | inactive | inactive | inactive | inactive | inactive | – | inactive | inactive
C#CC(C)(C)NC(=O)c1cc(Cl)cc(Cl)c1 | inactive | inactive | inactive | inactive | inactive | inactive | inactive | – | inactive | inactive
COC(=O)c1ccccc1C(=O)OC | inactive | inactive | inactive | inactive | inactive | inactive | inactive | – | inactive | inactive
CN1C(=O)CN=C(c2ccccc2)c2cc(Cl)ccc21 | inactive | inactive | inactive | inactive | inactive | inactive | inactive | – | inactive | 13.4 µM (active) and 28 µM (active)
CN(C)CCO | inactive | inactive | inactive | inactive | inactive | inactive | inactive | – | inactive | inactive
CCOP(=S)(OCC)Oc1cnc2ccccc2n1 | inactive | inactive | inactive | inactive | inactive | inactive | inactive | – | inactive | inactive
CNC(=O)Oc1ccccc1OC(C)C | inactive | inactive | inactive | inactive | inactive | inactive | inactive | – | inactive | inactive

SMILES | outcome [1] | outcome [2] | outcome [3] | outcome [4] | outcome [5] | outcome [6] | outcome [7] | outcome [8] | outcome [9] | Potency [10]
Nc1ccc(Oc2ccc(N)cc2)cc1 | inactive | inactive | inactive | inactive | inactive | inactive | inactive | – | inactive | inactive
O=S(=O)(c1ccc(Cl)cc1)c1cc(Cl)c(Cl)cc1Cl | inactive | inactive | inactive | inactive | inactive | inactive | inactive | – | inactive | –
CC(C)(C)C(O)(CCc1ccc(Cl)cc1)Cn1cncn1 (configuration not stated) | inactive | inactive | inactive | inactive | inactive | inactive | inactive | – | inactive | 43.6 µM (active)
[O-][Cl+2]([O-])O | inactive | inactive | inactive | inactive | inactive | inactive | inactive | – | – | –
CCCCOC(=O)c1ccccc1C(=O)OCCCC | inactive | inactive | inactive | inactive | inactive | inactive | inactive | – | inactive | –
CON(C)C(=O)Nc1ccc(Cl)c(Cl)c1 | inactive | inactive | inactive | inactive | inactive | inactive | inactive | – | inactive | inactive
CN(C)N=O | inactive | inactive | inactive | inactive | inactive | inactive | inactive | – | inactive | inactive
CCC[N+](=O)[O-] | inactive | inactive | inactive | inactive | inactive | inactive | inactive | – | – | –
NCC(O)c1ccc(O)cc1 (configuration not stated) | inactive | inactive | inactive | inactive | inactive | inactive | inactive | – | – | –
CN(C)[C@@H]1C(=O)C(C(N)=O)=C(O)[C@@]2(O)C(=O)C3=C(O)c4c(O)cccc4[C@@](C)(O)[C@H]3C[C@@H]12 | inactive | inactive | inactive | inactive | inactive | inactive | inactive | – | inactive | inactive
CCCN(CCC)N=O | inactive | inactive | inactive | inactive | inactive | inactive | inactive | – | inactive | inactive
COC(=O)NS(=O)(=O)c1ccc(N)cc1 | inactive | inactive | inactive | inactive | inactive | inactive | inactive | – | inactive | inactive
CCCCCCCCCCCC#N | inactive | inactive | inactive | inactive | inactive | inactive | inactive | – | inactive | inactive
C1CN2CCN1CC2 | inactive | inactive | inactive | inactive | inactive | inactive | inactive | – | – | –
Cc1ccc([N+](=O)[O-])cc1C | inactive | inactive | inactive | inactive | inactive | inactive | inactive | – | – | –
CC(C)C#N | inactive | inactive | inactive | inactive | inactive | inactive | inactive | – | inactive | inactive
CC(Oc1ccc(Cl)cc1Cl)C(=O)O (configuration not stated) | inactive | inactive | inactive | inactive | inactive | inactive | inactive | – | inactive | inactive
O=[N+]([O-])c1ccc([As](=O)(O)O)cc1 | inactive | inactive | inactive | inactive | inactive | inactive | inactive | – | inactive | inactive
